PubChem BioAssay (NCATS)
Records with an inconclusive call do not appear. Where a call stands in place of a potency, no number is given. Activity calls are given as the source filed them. Unless noted, the call rests on the fitted dose curve; in most records, active means well fitted curve in the direction sought with a large enough effect; inconclusive means small, poorly fitted or top-dose-only effect, or another doubt; inactive means no such curve, though single readings can be large; an effect the other way counts as inactive or inconclusive.

Tests used:
[1] = NS1 protein of Zika virus - qHTS assay to identify small molecule inhibitors in human HEK 293 cells (AID 1347053); further: series mostly up to about 46 µM; nearly all actives have a fitted effect of over 55% in size
In short: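 In this cell-based screen, HEK 293 cultures received compound for one hour before Zika MR766 at MOI = 0.5. NS1 was quantified 24 hours later by TR-FRET, normalized to virus-free wells and infected wells.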

[2] = biological target: T1, Tyrosine-protein phosphatase non-receptor type substrate 1 (Homo sapiens) + Leukocyte surface antigen CD47 (Homo sapiens) (UniProt P78324+Q08722); assay: CD47-SIRPalpha protein protein interaction - LANCE assay qHTS validation (AID 1347057; active means well fitted curve in the direction sought with a large enough effect in the signal ratio, with a control signal flat, not every such curve was filed as active; the % refers to the signal ratio; further: series mostly up to about 38 µM)
In short: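 Inhibition of soluble CD47/SIRPalpha ectodomain association by titrated compounds, measured as 665/615 nm time-resolved FRET ratio after sequential 30 min room-temperature incubations.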

[3] = biological target: T1, Tyrosine-protein phosphatase non-receptor type substrate 1 (Homo sapiens) + Leukocyte surface antigen CD47 (Homo sapiens); assay: CD47-SIRPalpha protein protein interaction - HTRF assay qHTS validation (AID 1347058; active means well fitted curve in the direction sought with a large enough effect in the signal ratio, not every such curve was filed as active; the % refers to the signal ratio; further: series mostly up to about 38 µM)
In short: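 Soluble extracellular domains (6His-CD47, Avi-tag-biotinylated SIRPalpha) in PBS pH 7.4 with 0.05% IGEPAL CA-630. Compounds were preincubated 30 min at RT with CD47 and anti-His-Eu, then SIRPalpha and SAV-XL665 were added. TR-FRET 665/615 ratio.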

[4] = biological target: T1, Tyrosine-protein phosphatase non-receptor type substrate 1 (Homo sapiens) + Leukocyte surface antigen CD47 (Homo sapiens); assay: CD47-SIRPalpha protein protein interaction - Alpha assay qHTS validation (AID 1347059);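 further: bead proximity luminescence from CD47 binding SIRPalpha after compound preincubation with SIRPalpha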
In short: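 AlphaScreen signal between CD47-His (12.5 nM) and biotin-SIRPalpha (25 nM) soluble extracellular domains, bead-captured via Ni-NTA and streptavidin. Compounds, in 7-point titrations, met SIRPalpha 30 min before CD47; PBS pH 7.4 with 0.05% IGEPAL.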

[5] = biological target: Parathyroid hormone/parathyroid hormone-related peptide receptor (Homo sapiens) (UniProt Q03431); assay: qHTS for PTHR1 Agonists: Optimization Screen against the NCGC LOPAC library (AID 1347079);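 further: GloSensor cAMP luminescence in HEK-293 GP2 cells expressing human PTHR1 with IBMX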
In short: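 HEK-293 GP2 cells, PTHR1 + GloSensor cAMP; 3000 cells/well, o/n. Luciferin + IBMX 0.5mM each (stock), 1 hr 37C. Cpd titration, 1 hr 37C. Lum after 15 min RT. Ctrl M-PTH(1-15) top 10uM.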

[6] = system: Zika virus NS2B-NS3 protease (unlinked); assay: Optimization of GU AMC qHTS for Zika virus inhibitors: Unlinked NS2B-NS3 protease assay (AID 1347151); further: nearly all actives have a fitted effect of over 80% in size; further: potency means the concentration at half of the fitted maximal effect
In short: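 Noncovalent NS2B hydrophilic domain–NS3 protease complex (25 nM final) in 10 mM Tris-HCl pH 8.0, 0.01% Tween 20; AMC substrate, room temperature 15 min (~20% conversion); fluorescence change normalized, 4-parameter Hill fit.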

[7] = biological target: N-terminal Xaa-Pro-Lys N-methyltransferase 1 (Homo sapiens) (UniProt Q9BV86); assay: qHTS Assay for Inhibitors of N-terminal methyltransferase 1 (NTMT1): LOPAC validation of the NTMT1 SAHH-coupled ThioGlo3 Assay (AID 1347143);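 further: SAH from peptide methylation measured as thiol fluorescence via SAHH coupling and ThioGlo3; nearly all actives have a fitted effect of over 70% in size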; further: potency means the concentration at half of the fitted maximal effect
In short: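 NTMT1 125nM + cpds (various conc.), 1 min RT; add SAM 100uM/SAHH 10uM/ThioGlo3 15uM (addition mix). SAHH-coupled thiol detection, Ex340/Em450, t0 and 30 min RT; signal normalized to background. LOPAC 1280-cpd pilot.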

[8] = system: Zika virus NS2B-NS3 protease (unlinked complex); assay: Confirmatory screen GU AMC qHTS for Zika virus inhibitors (AID 1347153); further: nearly all actives have a fitted effect of over 70% in size
In short: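 Noncovalent NS2B hydrophilic domain/NS3 protease complex (25 nM) in 10 mM Tris-HCl pH 8.0, 0.01% Tween 20 was preincubated 15 min at room temperature with compounds. Then 10 µM AMC substrate (Km 18.3 µM) was added; fluorescence was read over 15 min and fitted to a 4-parameter Hill equation.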

Furin (Homo sapiens) = Furin (Homo sapiens) (UniProt P09958); assay: Furin counterscreen qHTS for Zika virus inhibitors (AID 1347149);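 further: purified recombinant full-length human furin enzyme at 5 nM; fluorescence gain from furin cutting a BOC-RVRR-AMC peptide substrate over 15 min; top concentration of the series differs between compounds; nearly all actives have a fitted effect of over 70% in size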
In short: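 Counterscreen measures cleavage of 2 microM BOC-RVRR-AMC, below its ~15 microM Km, by 5 nM full-length human furin at pH 7.0 after a 15-min compound preincubation. Inhibition derives from the 15-min fluorescence increase at 37C.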

Chain of Parathyroid hormone/parathyroid hormone-related peptide receptor (Homo sapiens) (Q03431 whole entry, looked up): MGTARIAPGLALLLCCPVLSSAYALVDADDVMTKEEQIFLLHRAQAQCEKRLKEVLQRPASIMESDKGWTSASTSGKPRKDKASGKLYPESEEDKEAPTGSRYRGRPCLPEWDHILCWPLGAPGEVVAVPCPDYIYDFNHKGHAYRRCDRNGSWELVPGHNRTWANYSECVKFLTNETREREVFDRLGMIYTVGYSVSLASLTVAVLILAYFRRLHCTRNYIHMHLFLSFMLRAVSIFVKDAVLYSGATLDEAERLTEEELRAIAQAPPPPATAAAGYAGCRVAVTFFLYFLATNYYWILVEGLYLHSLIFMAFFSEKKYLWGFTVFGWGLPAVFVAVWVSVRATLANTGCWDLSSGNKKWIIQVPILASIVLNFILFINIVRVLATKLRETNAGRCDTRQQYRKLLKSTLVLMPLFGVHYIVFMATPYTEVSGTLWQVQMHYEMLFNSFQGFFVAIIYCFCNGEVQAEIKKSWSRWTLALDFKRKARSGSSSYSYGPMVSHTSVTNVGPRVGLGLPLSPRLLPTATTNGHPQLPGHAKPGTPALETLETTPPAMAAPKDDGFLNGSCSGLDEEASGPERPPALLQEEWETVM
Chain of N-terminal Xaa-Pro-Lys N-methyltransferase 1 (Homo sapiens) (Q9BV86 whole entry, looked up): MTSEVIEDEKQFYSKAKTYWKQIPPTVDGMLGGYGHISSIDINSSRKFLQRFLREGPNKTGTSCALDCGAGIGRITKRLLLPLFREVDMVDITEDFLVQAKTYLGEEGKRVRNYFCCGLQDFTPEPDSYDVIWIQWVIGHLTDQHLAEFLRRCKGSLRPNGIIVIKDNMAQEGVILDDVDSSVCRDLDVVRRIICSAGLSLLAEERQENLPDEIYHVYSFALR
T1 sequence (P78324 whole entry, looked up, the tested form may be a part): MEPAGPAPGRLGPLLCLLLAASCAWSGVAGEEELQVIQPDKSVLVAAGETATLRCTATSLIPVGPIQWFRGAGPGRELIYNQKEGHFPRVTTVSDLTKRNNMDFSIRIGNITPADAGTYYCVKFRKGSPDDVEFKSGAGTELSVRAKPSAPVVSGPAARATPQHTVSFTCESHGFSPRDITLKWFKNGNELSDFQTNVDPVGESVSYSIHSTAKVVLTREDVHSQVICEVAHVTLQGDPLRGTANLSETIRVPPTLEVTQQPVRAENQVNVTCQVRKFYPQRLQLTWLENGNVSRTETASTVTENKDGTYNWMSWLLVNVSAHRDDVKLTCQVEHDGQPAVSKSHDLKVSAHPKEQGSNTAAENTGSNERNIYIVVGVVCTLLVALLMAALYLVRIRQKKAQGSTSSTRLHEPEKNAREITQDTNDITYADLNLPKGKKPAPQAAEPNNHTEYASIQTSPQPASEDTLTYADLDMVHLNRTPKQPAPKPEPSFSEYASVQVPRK
T1 sequence (Q08722 whole entry, looked up, the tested form may be a part): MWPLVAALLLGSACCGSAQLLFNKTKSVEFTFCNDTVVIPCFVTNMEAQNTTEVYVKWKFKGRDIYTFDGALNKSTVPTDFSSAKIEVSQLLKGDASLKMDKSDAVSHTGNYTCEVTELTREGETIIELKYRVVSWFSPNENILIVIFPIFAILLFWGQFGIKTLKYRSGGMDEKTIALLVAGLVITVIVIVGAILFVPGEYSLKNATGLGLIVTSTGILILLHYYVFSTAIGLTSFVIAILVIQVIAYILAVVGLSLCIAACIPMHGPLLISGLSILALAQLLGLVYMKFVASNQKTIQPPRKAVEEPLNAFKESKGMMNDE
Chain of Furin (Homo sapiens) (P09958 whole entry, looked up): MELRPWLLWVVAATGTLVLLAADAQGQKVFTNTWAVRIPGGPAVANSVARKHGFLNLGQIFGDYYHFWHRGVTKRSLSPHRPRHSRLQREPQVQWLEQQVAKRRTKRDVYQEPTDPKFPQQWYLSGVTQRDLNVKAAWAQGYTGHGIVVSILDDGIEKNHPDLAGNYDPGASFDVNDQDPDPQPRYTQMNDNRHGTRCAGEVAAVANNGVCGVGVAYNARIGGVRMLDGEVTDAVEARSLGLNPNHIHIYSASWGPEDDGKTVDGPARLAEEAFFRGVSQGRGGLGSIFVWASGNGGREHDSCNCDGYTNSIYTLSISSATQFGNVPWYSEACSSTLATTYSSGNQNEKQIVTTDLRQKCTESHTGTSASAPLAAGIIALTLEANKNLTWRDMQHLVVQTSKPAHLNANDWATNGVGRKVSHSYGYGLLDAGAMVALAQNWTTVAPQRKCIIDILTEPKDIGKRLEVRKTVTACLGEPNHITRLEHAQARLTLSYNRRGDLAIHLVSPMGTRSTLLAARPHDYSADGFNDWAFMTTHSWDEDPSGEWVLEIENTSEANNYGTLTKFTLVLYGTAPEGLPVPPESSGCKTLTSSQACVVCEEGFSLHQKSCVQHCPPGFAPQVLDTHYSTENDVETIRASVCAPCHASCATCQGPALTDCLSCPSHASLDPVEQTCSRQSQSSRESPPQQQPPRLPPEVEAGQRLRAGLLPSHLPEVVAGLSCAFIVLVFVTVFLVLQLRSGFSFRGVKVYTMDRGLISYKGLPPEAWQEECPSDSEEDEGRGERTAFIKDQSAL

SMILES | Potency [1] | Potency [2] | outcome [3] | Potency [4] | Potency [5] | Potency [6] | Potency [7] | Potency [8] | Potency (Furin (Homo sapiens))
CCCCCC[C@@H]([C@@H](C)O)n1cnc2c(N)ncnc21 | inactive | inactive | inactive | inactive | inactive | inactive | – | – | –
c1ccc2c(c1)CC(N1CCN(c3cccc4c3OCCO4)CC1)C2 | inactive | inactive | inactive | inactive | inactive | inactive | inactive | – | –
Cc1cccc(C(=O)NCN2CCN(c3ccccc3C#N)CC2)c1 | inactive | inactive | inactive | inactive | inactive | – | – | inactive | –
CCCN(CCc1ccccc1)C1CCc2c(O)cccc2C1 (stereo unspecified) | inactive | inactive | inactive | inactive | – | inactive | inactive | – | –
CN1CCCC1CCOC(C)(c1ccccc1)c1ccc(Cl)cc1 (stereo unspecified) | inactive | inactive | inactive | inactive | inactive | inactive | – | – | –
CCCc1c(OCCCOc2ccc(OCC(=O)O)cc2)ccc(C(C)=O)c1O | inactive | inactive | inactive | inactive | inactive | – | – | – | inactive
O=C1OC(=O)C2C3CCC(O3)C12 (stereo unspecified) | inactive | inactive | inactive | inactive | – | inactive | inactive | – | –
O=C(O)C1=CCCNC1 | inactive | inactive | inactive | inactive | inactive | inactive | – | – | –
CCC1(O)CC2CN(CCc3c([nH]c4ccccc34)[C@@](C(=O)OC)(c3cc4c(cc3OC)N(C=O)C3[C@]45CCN4CC=C[C@@](CC)([C@@H](OC(C)=O)[C@]3(O)C(=O)OC)[C@H]45)C2)C1 (stereo partly specified) | inactive | inactive | inactive | inactive | – | inactive | – | – | –
CCCn1c(=O)c2c(ncn2C)n(CCC)c1=O | inactive | inactive | inactive | inactive | – | inactive | inactive | – | –
NCCNS(=O)(=O)c1cccc2c(Cl)cccc12 | inactive | inactive | inactive | inactive | inactive | inactive | – | – | –
C=CCN1CCc2c(cc(O)c(O)c2Cl)C(c2ccccc2)C1 (stereo unspecified) | inactive | inactive | inactive | inactive | – | 18.9 µM (active) | 20 µM (active) | – | –
N[C@@H](Cc1c[nH]c2ccccc12)C(=O)O | inactive | inactive | inactive | inactive | – | inactive | inactive | – | –
CC(N)(Cc1ccc(O)cc1)C(=O)O (stereo unspecified) | inactive | inactive | inactive | inactive | – | inactive | inactive | – | –
CCN(CC)CCOC(=O)c1cc(Cl)c(N)cc1OC | inactive | inactive | inactive | inactive | – | inactive | – | – | –
CC(C)NC[C@H](O)COc1ccc(CC(N)=O)cc1 | inactive | inactive | inactive | inactive | – | inactive | inactive | – | –
CSc1nc(N)c2ncn([C@@H]3O[C@H](COP(=O)(O)OP(=O)(O)O)C(O)[C@H]3O)c2n1 (stereo partly specified) | inactive | inactive | inactive | inactive | inactive | inactive | – | – | –
Cc1nc2n(c(=O)c1CCN1CCC(c3noc4cc(F)ccc34)CC1)CCCC2O (stereo unspecified) | inactive | inactive | inactive | inactive | – | inactive | inactive | – | –
NCC(O)C1CCCCCCC1 (stereo unspecified) | inactive | inactive | inactive | inactive | – | inactive | – | – | –
Nc1ccc(CCNc2ncnc3c2ncn3C2OC(CO)C(O)C2O)cc1 (stereo unspecified) | inactive | inactive | inactive | inactive | inactive | inactive | – | – | –
CN1CCc2cc(Cl)c(O)cc2[C@@H](c2ccccc2)C1 | inactive | inactive | inactive | inactive | inactive | inactive | – | – | –
CC(=O)C(C)=O | inactive | inactive | inactive | inactive | – | inactive | inactive | – | –
O=c1ccc2c(OCCCCc3ccccc3)c3ccoc3cc2o1 | inactive | inactive | inactive | inactive | inactive | 26.7 µM (active) | – | – | –
CCCCCCCCCCC(C)(C)C(=O)Nc1c(OC)cc(OC)cc1OC | inactive | inactive | inactive | inactive | – | – | inactive | – | –
O=c1onc2n1-c1cc(Br)ccc1OC2 | inactive | inactive | inactive | inactive | – | inactive | inactive | – | –
Cn1c(=O)c2c(nc(/C=C/c3cccc(Cl)c3)n2C)n(C)c1=O | inactive | inactive | inactive | inactive | inactive | 11.9 µM (active) | – | – | –
CC(C)NCC(O)COc1ccc(CC(N)=O)cc1 (stereo unspecified) | inactive | inactive | inactive | inactive | – | inactive | inactive | – | –
CNCCNS(=O)(=O)c1cccc2cnccc12 | inactive | inactive | inactive | inactive | inactive | inactive | – | – | –
O=c1oc(Cl)c(Cl)c2ccccc12 | inactive | inactive | inactive | inactive | – | inactive | 50.1 µM (active) | – | –
